Among all 360,000 compounds or so, about 25,000 (6.9%) were called active. Not shown: some 9% with an inconclusive outcome. The list comes from a sample in which actives are over-represented; it also holds similar structures and randomly drawn compounds. A number with no mark means an inactive call. Calls follow the shape of the dose curve; as a rule, active = well fitted inhibition curve with a large enough effect; inconclusive = small, poorly fitted or top-dose-only effect; inactive = flat fitted curve, though single readings scatter.
Biological target: Luciferin 4-monooxygenase (Photinus pyralis) (UniProt P08659)
Assay: qHTS profiling assay for firefly luciferase inhibitor/activator using purifed enzyme and Km concentrations of substrates (counterscreen for miR-21 project); also: nearly all actives have a fitted effect of over 55% in size;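 as to activity change, negative = inhibition: plate controls were vehicle for no effect and reference inhibitor for full effect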
Conditions: purified FLuc, luminescence inhibition; series mostly up to 57.5 µM; activity change, negative = inhibition: at the top concentration
Summary of the method: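 Purified P. pyralis luciferase (10nM final) with 10uM D-luciferin and 10uM ATP (Km levels) in 50mM Tris acetate pH 7.5, 10mM Mg acetate, 0.01% Tween-20, 0.05% BSA; qHTS 6-point titration, ~60 µM downward; luminescence read.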
Potency is read from the fitted curve at half-maximal effect.

Sequence of Luciferin 4-monooxygenase (Photinus pyralis) (P08659 whole entry, looked up): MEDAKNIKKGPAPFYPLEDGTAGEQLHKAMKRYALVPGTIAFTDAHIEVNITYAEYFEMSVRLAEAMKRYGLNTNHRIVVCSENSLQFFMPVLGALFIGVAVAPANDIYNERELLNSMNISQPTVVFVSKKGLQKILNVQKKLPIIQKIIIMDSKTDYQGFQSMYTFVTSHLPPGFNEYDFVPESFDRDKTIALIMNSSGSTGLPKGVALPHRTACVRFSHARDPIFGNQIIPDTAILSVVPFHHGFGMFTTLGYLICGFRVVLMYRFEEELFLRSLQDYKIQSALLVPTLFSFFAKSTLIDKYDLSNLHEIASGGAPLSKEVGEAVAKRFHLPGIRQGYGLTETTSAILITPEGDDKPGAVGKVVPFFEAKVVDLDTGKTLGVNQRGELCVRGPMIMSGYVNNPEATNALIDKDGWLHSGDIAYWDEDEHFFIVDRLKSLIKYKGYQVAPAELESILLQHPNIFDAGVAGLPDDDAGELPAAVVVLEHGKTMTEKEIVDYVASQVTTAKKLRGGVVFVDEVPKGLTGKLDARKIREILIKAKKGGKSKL

Q: How did the “activity change, negative = inhibition” value turn out when `CCOC(=O)c1ccc(NC2Nc3cc(C)nn3S2)cc1` (stereo unspecified) was run?
A: The value was -0.982%.

Q: `COc1ccc(/C(N)=N/OC(=O)Oc2ccccc2)cc1` was tested. Which “activity change, negative = inhibition” value did it give?
A: The value was -11.7%.

Q: Which “activity change, negative = inhibition” value does the source give for `COCC(=O)Nc1nnc(COc2ccccc2)s1` here?
A: The value was -10.1%.

Q: `Cc1nc2sc(C(=O)c3ccccc3)c(N)c2c2c1CCCC2` was tested. Which Potency did it give?
A: The Potency was 10.7 µM (active).

Q: `COc1ccc(OC)c(CCNC(=O)CCCn2c(=O)c3cccn3c3cccnc32)c1` was tested. Which “activity change, negative = inhibition” value did it give?
A: The value was -0.342%.

Q: How did the Potency turn out when `Cc1ccc(C(=O)NC(=S)Nc2ccccc2C)cc1` was run?
A: The Potency was 19 µM (active).

Q: For `COc1cc(OC)cc(C(=O)Nc2ccc3nc(Nc4cccc(C(F)(F)F)c4)cc(C)c3c2)c1`, which “activity change, negative = inhibition” value is on record?
A: The value was -0.831%.

Q: With `CCCc1cc(C(=O)N2CCCC(CO)(CCCc3ccccc3)C2)n(C)n1` (stereo unspecified) as the compound, how does the “activity change, negative = inhibition” value read?
A: The value was -2.74%.

Q: How did the “activity change, negative = inhibition” value turn out when `COc1ccc(CCNC(=O)Cn2c(=O)cc(C(F)(F)F)c3c(C)nn(C)c32)c(OC)c1` was run?
A: The value was 7.08%.

Q: Which “activity change, negative = inhibition” value does the source give for `O=C(Nc1ccc2c(c1)OCO2)c1ccc(N2C(=O)c3ccccc3C2=O)cc1` here?
A: The value was -1.23%.

Q: `Cn1c(NC(=O)c2ccccc2)nc2ccccc21` was tested. Which Potency did it give?
A: The Potency was 6.75 µM (active).

Q: `O=C(Nc1ccc(Oc2ccccc2)cc1)C1CCN(S(=O)(=O)c2ccc(Cl)cc2)CC1` was tested. Which “activity change, negative = inhibition” value did it give?
A: The value was 0.879%.

Q: For `CCOC(=O)c1ccccc1NC(=O)COC(=O)C(Cc1c[nH]c2ccccc12)NC(C)=O` (stereo unspecified), which “activity change, negative = inhibition” value is on record?
A: Its value is 6.1%.

Q: With `Cc1cc(C)nc(NS(=O)(=O)c2ccc(N/C=C\C(=O)c3cccs3)cc2)n1` as the compound, how does the “activity change, negative = inhibition” value read?
A: The value was -7.27%.

Q: For `O=C(NC1CCCC1)C(NS(=O)(=O)c1ccc(Br)s1)c1ccccc1` (stereo unspecified), which “activity change, negative = inhibition” value is on record?
A: Its value is -0.902%.

Q: How did the “activity change, negative = inhibition” value turn out when `COc1ccc(C(=O)Nc2ccc(-n3nncc3C(C)(C)C)cc2)cc1` was run?
A: The value was -11.1%.

Q: With `O=C(C1CC(=O)N(C2CCCC2)C1)N1CCN(c2cccc(C(F)(F)F)c2)CC1` (stereo unspecified) as the compound, how does the “activity change, negative = inhibition” value read?
A: The value was 3.15%.

Q: With `Cc1ccccc1CSc1nc(-c2ccccc2)nc2c1Cc1c(CO)cnc(C)c1O2` as the compound, how does the “activity change, negative = inhibition” value read?
A: The value was -2.1%.

Q: How did the “activity change, negative = inhibition” value turn out when `O=C(c1ccco1)n1nc(-c2ccc(Cl)cc2)nc1NCc1ccccc1` was run?
A: The value was -15.5%.

Q: `Cc1cccc(C)c1NC(=O)COC(=O)c1ccccc1O` was tested. Which “activity change, negative = inhibition” value did it give?
A: Its value is -0.453%.

Q: Which “activity change, negative = inhibition” value does the source give for `Cc1nc2cc(NC(=O)NC3CC3)ccc2n1C` here?
A: The value was -15%.

Q: With `COc1ccc(CCNC(=O)CCCn2c(=O)c3ccccc3n(Cc3ccc(F)cc3Cl)c2=O)cc1OC` as the compound, how does the “activity change, negative = inhibition” value read?
A: Its value is 1.56%.

Q: For `O=C(N/N=C/c1c[nH]c2ccccc12)c1ccccc1O`, which Potency is on record?
A: The Potency was 6.01 µM (active).

Q: How did the “activity change, negative = inhibition” value turn out when `Cc1ccccc1Nc1nn2c(=O)c3ccc(C(=O)NCCc4ccc(Cl)cc4)cc3nc2s1` was run?
A: Its value is -8.59%.

Q: For `Cc1ccc(Cl)c(NC(=O)CN2CCN(C=O)CC2)c1`, which “activity change, negative = inhibition” value is on record?
A: Its value is -0.796%.

Q: Which “activity change, negative = inhibition” value does the source give for `O=C(C1CCC(Cn2c(=O)c3sccc3n(Cc3ccccc3F)c2=O)CC1)N1CCCCC1` (stereo unspecified) here?
A: Its value is -10.1%.

Q: How did the “activity change, negative = inhibition” value turn out when `O=c1[nH]c(CN2CCOCC2)nc2cc(Cl)ccc12` was run?
A: Its value is 2.21%.

Q: With `Cc1cccc(OCC(=O)Nc2ccccc2F)c1` as the compound, how does the Potency read?
A: The Potency was 21.3 µM (active).

Q: `NC1=NC(c2cc(F)cc(F)c2)n2c(nc3ccccc32)N1` (stereo unspecified) was tested. Which “activity change, negative = inhibition” value did it give?
A: Its value is -6.24%.

Q: Which “activity change, negative = inhibition” value does the source give for `COc1cc(C2c3c(oc4ccccc4c3=O)C(=O)N2c2nc(C)c(C)s2)ccc1O` (stereo unspecified) here?
A: The value was -4.51%.

Q: Which “activity change, negative = inhibition” value does the source give for `Cc1ccc(Cn2ccc(NC(=O)C3C4CCC(C4)C3C(=O)O)n2)cc1` (stereo unspecified) here?
A: The value was -2.09%.

Q: `CCOCCCNC(=O)c1ccc2nc(CCc3ccccc3)oc2c1` was tested. Which “activity change, negative = inhibition” value did it give?
A: Its value is -12.1%.

Q: For `O=C(Nc1ccccc1)c1ccc2c(c1)OCCCO2`, which Potency is on record?
A: Its Potency is 1.2 µM (active).

Q: Which “activity change, negative = inhibition” value does the source give for `CN1CCN(C(=O)C(=O)c2cn(CC(=O)N3CCCC3)c3ccccc23)CC1` here?
A: The value was 4.17%.

Q: How did the “activity change, negative = inhibition” value turn out when `COc1cc(C(=O)N2C(=O)c3cccc(N)c3C2=O)cc(OC)c1OC` was run?
A: Its value is 2.66%.

Q: How did the “activity change, negative = inhibition” value turn out when `CCOC(=O)[C@H]1[C@H]2COc3cc(OC)ccc3[C@@H]2N2C(=O)N(c3ccc(Br)cc3)C(=O)[C@@]12C` was run?
A: Its value is 2.63%.

Q: `COc1ccccc1CNC(=O)CS(=O)(=O)c1cccc2nsnc12` was tested. Which “activity change, negative = inhibition” value did it give?
A: The value was 3.65%.

Q: How did the “activity change, negative = inhibition” value turn out when `Cc1ccccc1NC(=O)NCc1ccco1` was run?
A: The value was -3.59%.

Q: Which Potency does the source give for `O=C(O)c1ccc(NC(=O)c2cn(-c3ccccc3)nc2-c2ccc(Cl)cc2)cc1` here?
A: Its Potency is 6.75 µM (active).

Q: `COc1ccccc1OCCNC(=O)C(CCSC)NC(=O)COc1ccccc1` (stereo unspecified) was tested. Which “activity change, negative = inhibition” value did it give?
A: Its value is 0.951%.

Q: Which “activity change, negative = inhibition” value does the source give for `CCc1cccc(CC)c1NC(=O)Cn1c(=O)c(-c2cc(C)ccc2NC(C)=O)nc2ccccc21` here?
A: The value was 3.12%.

Q: How did the “activity change, negative = inhibition” value turn out when `N#CC(C(=O)c1ccc(S(=O)(=O)N2CCCCCC2)cc1)c1nc2ccccc2[nH]1` (stereo unspecified) was run?
A: The value was -13.5%.

Q: How did the “activity change, negative = inhibition” value turn out when `COc1cc(OC)cc(-c2nc(=S)n3ccsc3n2)c1` was run?
A: The value was 4.32%.

Q: `COc1ccc(CCn2cc3c(c2-c2ccc(Br)cc2)c(=O)n(C)c(=O)n3C)cc1OC` was tested. Which “activity change, negative = inhibition” value did it give?
A: Its value is -4.89%.

Q: For `Cc1cc(C)cc(NS(=O)(=O)c2ccc(-c3cc(C)no3)s2)c1`, which “activity change, negative = inhibition” value is on record?
A: Its value is -17.8%.

Q: With `COc1ccccc1N1CCN(CCCNC(=O)c2cnn(-c3ccccc3Cl)c2C2CCN(C(=O)OC(C)(C)C)CC2)CC1` as the compound, how does the “activity change, negative = inhibition” value read?
A: The value was -6.1%.

Q: How did the “activity change, negative = inhibition” value turn out when `CCOC(=O)C1CCCN(C(=O)/C=C/c2ccc(OC)cc2)C1` (stereo unspecified) was run?
A: Its value is -18.1%.

Q: For `Cc1ccccc1CNC(=O)CCc1cn(Cc2ccccc2C)c2ccccc12`, which “activity change, negative = inhibition” value is on record?
A: The value was -9.27%.

Q: Which “activity change, negative = inhibition” value does the source give for `COc1ccc(C(=O)c2oc3ccccc3c2NC(=O)COc2cccc(C)c2)cc1` here?
A: Its value is -3.19%.

Q: With `COc1cccc(-c2nc3cc(C)ccc3o2)c1` as the compound, how does the Potency read?
A: The Potency was 0.757 µM (active).

Q: With `CC(C)(C)OC(=O)N1CCC(C(=O)NNC(=O)c2ccc(Cl)cc2Cl)CC1` as the compound, how does the “activity change, negative = inhibition” value read?
A: The value was -9.56%.

Reference: PubChem BioAssay AID588342 (National Center for Advancing Translational Sciences (NCATS), 2011)
